Results reported in the supplement of paper PMC10849652.
The full data set covers some 7,900 targets. This sample favours those with a hit. About 0.6% of all pairs of compound and target were hits.

Compound: Cn1cc(-c2ccc3c(c2)CCN3C(=O)Cc2cccc(C(F)(F)F)c2)c2c(N)ncnc21
Test: log2 fold change, soluble protein after heating vs DMSO (PISA); higher = thermal stabilisation; K562 cells, 10 uM, 30 min; active = over 0.2 and 3.5 SD of the protein, either way, in both replicates (recomputed)
Procedure, shortened: (§1)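 K562 cells at 2×10^6 cells/mL were given 10 μM compound for 30 min. Aliquots then went through 3 min of heating across 48°C-58°C, were pooled, and were extracted in PBS with 0.5% NP-40 at 4°C, and the supernatant after 21,000xg for 90 min was quantified by TMTpro 16plex LC-MS/MS with channel sums equalised. Thermal stability relative to control samples, from duplicates, is given as log2 fold change.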

UniProt Q7LBC6, sequence (Q7LBC6 whole entry, looked up): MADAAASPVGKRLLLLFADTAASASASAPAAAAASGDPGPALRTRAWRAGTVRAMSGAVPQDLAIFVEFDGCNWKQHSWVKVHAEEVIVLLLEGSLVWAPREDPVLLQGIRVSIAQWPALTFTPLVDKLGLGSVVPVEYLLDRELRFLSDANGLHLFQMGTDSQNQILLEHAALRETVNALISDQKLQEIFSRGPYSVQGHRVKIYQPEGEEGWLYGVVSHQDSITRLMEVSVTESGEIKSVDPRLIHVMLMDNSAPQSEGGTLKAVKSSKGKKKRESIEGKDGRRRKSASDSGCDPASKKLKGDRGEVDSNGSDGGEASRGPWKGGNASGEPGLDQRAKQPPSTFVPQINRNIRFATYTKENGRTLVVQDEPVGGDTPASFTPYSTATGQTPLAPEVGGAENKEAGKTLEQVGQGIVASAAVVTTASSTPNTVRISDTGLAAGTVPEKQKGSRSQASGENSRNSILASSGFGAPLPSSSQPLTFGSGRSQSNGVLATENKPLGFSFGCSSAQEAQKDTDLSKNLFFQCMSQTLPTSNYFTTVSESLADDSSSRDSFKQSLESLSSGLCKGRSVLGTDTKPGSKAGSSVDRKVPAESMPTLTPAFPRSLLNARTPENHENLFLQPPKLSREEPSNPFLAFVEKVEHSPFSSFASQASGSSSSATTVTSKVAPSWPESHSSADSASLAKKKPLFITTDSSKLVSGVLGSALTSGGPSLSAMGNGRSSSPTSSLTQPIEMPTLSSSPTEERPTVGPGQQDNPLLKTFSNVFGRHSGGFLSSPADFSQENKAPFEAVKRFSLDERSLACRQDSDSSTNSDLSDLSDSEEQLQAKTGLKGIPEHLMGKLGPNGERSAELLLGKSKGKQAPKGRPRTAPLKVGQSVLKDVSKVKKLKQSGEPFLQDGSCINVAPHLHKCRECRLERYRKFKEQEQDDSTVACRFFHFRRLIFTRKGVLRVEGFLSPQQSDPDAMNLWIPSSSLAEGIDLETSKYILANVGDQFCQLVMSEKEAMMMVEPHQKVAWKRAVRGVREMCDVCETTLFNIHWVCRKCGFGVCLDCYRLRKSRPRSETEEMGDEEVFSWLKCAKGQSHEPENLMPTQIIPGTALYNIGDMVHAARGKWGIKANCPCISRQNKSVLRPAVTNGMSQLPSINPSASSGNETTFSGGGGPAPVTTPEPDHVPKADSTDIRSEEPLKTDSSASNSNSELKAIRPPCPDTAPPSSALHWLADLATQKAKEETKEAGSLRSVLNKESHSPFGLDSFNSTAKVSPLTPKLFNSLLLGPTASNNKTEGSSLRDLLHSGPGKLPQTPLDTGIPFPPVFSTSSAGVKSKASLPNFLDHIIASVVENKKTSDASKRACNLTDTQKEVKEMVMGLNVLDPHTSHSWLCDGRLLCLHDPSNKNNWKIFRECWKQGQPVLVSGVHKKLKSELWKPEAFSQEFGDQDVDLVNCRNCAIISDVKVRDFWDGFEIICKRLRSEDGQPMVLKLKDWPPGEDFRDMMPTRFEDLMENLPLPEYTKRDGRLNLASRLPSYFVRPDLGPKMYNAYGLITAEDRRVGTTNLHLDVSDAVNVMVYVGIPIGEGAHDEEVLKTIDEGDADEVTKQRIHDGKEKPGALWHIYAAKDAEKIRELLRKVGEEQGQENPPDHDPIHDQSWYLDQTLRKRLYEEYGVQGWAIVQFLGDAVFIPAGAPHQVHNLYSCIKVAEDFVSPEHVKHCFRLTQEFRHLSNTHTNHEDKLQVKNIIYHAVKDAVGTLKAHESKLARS
UniProt P43362, sequence (P43362 whole entry, looked up): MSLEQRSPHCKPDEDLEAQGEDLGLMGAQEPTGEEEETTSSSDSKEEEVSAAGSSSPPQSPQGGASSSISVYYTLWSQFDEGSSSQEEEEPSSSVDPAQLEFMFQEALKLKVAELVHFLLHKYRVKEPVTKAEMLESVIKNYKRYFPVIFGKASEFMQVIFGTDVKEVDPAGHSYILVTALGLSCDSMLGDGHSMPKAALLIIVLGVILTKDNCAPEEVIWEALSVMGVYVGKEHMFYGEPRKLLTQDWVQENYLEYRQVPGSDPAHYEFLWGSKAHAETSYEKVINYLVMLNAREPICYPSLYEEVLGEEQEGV
UniProt Q8IVT5, sequence (Q8IVT5 whole entry, looked up): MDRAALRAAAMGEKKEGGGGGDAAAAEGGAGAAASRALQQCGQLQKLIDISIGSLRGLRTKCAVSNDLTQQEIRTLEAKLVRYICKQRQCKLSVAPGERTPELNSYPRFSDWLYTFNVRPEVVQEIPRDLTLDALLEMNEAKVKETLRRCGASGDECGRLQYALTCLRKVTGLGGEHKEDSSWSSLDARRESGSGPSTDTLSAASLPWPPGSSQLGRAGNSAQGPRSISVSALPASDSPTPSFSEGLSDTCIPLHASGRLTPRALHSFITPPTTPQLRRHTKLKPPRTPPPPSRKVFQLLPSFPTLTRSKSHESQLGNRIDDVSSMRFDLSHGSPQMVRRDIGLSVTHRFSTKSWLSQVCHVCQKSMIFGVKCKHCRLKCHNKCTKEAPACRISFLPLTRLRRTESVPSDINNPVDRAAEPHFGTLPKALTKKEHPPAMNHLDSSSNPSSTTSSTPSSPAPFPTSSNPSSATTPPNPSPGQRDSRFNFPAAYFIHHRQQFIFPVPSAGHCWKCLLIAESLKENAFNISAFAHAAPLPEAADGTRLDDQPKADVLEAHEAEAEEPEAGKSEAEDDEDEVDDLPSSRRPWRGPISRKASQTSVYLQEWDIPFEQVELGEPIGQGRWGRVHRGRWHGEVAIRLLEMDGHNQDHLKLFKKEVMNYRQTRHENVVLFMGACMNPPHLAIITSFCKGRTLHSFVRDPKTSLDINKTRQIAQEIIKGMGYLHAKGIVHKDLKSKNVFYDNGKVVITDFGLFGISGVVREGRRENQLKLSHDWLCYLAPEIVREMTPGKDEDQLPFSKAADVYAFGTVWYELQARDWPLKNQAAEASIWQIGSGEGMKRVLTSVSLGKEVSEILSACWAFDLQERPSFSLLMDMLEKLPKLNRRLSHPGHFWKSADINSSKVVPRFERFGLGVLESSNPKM
UniProt Q9UHB6, sequence (Q9UHB6 whole entry, looked up): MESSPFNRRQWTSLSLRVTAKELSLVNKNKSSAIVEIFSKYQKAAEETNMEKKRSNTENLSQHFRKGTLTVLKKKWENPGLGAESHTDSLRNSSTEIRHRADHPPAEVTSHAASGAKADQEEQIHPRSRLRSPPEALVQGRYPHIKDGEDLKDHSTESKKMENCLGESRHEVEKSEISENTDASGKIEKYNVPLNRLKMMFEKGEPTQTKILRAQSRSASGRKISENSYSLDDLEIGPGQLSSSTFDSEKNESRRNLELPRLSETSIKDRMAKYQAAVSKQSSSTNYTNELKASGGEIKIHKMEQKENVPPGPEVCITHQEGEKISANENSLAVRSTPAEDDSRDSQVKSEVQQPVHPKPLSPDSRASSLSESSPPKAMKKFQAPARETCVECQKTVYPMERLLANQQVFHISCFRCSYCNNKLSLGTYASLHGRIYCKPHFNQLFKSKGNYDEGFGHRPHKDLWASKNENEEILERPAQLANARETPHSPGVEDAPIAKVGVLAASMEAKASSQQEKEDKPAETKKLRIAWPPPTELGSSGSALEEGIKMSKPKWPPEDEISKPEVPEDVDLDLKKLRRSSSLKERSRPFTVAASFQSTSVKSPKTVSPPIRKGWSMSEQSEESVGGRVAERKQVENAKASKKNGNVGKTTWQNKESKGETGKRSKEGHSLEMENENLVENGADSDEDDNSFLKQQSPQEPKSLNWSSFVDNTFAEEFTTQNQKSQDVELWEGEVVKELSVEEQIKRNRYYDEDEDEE
UniProt P01130, sequence (P01130 whole entry, looked up): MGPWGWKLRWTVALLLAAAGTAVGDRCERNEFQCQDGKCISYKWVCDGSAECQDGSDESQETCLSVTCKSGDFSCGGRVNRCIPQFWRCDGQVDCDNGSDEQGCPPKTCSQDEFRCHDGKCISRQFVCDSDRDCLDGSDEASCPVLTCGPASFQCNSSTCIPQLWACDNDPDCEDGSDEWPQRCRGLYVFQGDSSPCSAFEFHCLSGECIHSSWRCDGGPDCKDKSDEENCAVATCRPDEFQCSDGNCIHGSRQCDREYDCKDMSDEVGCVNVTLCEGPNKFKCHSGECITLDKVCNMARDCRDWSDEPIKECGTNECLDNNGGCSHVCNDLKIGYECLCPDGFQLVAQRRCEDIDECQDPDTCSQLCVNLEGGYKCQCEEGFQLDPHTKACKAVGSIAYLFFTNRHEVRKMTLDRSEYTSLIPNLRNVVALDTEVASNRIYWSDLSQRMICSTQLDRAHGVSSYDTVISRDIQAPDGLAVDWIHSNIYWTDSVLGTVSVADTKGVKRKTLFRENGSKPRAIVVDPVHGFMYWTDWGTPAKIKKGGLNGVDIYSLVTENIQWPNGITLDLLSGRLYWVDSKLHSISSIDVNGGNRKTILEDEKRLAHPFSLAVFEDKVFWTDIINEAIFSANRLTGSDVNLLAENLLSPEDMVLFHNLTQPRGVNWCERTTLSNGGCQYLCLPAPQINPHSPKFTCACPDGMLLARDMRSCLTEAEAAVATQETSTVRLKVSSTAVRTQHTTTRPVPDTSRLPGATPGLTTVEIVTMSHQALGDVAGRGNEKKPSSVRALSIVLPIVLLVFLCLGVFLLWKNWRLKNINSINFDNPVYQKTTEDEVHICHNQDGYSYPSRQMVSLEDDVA
UniProt Q9Y383, sequence (Q9Y383 whole entry, looked up): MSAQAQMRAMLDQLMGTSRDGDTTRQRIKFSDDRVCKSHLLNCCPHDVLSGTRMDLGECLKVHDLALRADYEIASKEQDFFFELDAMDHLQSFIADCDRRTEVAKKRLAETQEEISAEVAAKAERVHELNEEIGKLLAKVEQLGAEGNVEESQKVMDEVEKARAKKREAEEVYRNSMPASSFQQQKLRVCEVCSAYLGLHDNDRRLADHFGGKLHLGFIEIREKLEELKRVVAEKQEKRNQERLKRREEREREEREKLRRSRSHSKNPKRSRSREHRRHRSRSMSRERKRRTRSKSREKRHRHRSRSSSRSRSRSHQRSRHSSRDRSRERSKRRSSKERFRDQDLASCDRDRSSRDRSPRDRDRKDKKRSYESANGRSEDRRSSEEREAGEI

log2 fold change, inactive:
LUC7L2 (UniProt Q9Y383) -0.033, ILF3 isoform 7 (UniProt Q12906) -0.179, MAGOHB (UniProt Q96A72) -0.017, KDM5D isoform 3 (UniProt Q9BY66) -0.026, LIMD1 (UniProt Q9UGP4) 0.021, MED1 (UniProt Q15648) -0.064, MCL1 (UniProt Q07820) -0.021, LIMA1 isoform 4 (UniProt Q9UHB6) -0.154, LMBRD1 (UniProt Q9NUN5) -0.139, KIF13A (UniProt Q9H1H9) 0.029, MARCKSL1 (UniProt P49006) -0.008, LARP4 isoform 4 (UniProt Q71RC2) -0.078, KIF21A isoform 4 (UniProt Q7Z4S6) -0.066, LEMD3 (UniProt Q9Y2U8) 0.163, MAP3K7 (UniProt O43318) -0.095, MAPKAPK3 (UniProt Q16644) -0.005, MAPK14 isoform 2 (UniProt Q16539) -0.071, ITIH4 (UniProt Q14624) 0.148, MAGEA9 (UniProt P43362) 0.065, IMMT isoform 4 (UniProt Q16891) 0.015, MEPCE (UniProt Q7L2J0) 0.023, LSS (UniProt P48449) 0.145, LONP2 (UniProt Q86WA8) 0.055, KDM3B (UniProt Q7LBC6) -0.032, LARP4B (UniProt Q92615) -0.052, LDLR (UniProt P01130) 0.013, IRF2BPL (UniProt Q9H1B7) 0.083, LTN1 isoform 3 (UniProt O94822) -0.09, LARP7 isoform 3 (UniProt Q4G0J3) 0.021, LNPK (UniProt Q9C0E8) 0.025, MAP2K3 isoform 3 (UniProt P46734) 0.005, MICU2 (UniProt Q8IYU8) -0.022, MGST3 (UniProt O14880) 0.004, KSR1 (UniProt Q8IVT5) 0.003, IWS1 (UniProt Q96ST2) -0.013, MFN1 (UniProt Q8IWA4) 0.032, MARK3 (UniProt P27448) -0.062, MDC1 (UniProt Q14676) -0.031, MAP4 (UniProt E7EVA0) -0.166

Compound: Cn1cc(-c2ccc3nnc(C(F)(F)c4ccc5ncccc5c4)n3n2)cn1
Test: as above
Procedure, shortened: as §1

log2 fold change, inactive:
LUC7L2 (UniProt Q9Y383) -0.059, ILF3 isoform 7 (UniProt Q12906) -0.089, MAGOHB (UniProt Q96A72) 0.024, KDM5D isoform 3 (UniProt Q9BY66) 0.058, LIMD1 (UniProt Q9UGP4) -0.015, MED1 (UniProt Q15648) -0.089, MCL1 (UniProt Q07820) -0.158, LIMA1 isoform 4 (UniProt Q9UHB6) -0.071, LMBRD1 (UniProt Q9NUN5) 0.014, KIF13A (UniProt Q9H1H9) -0.032, MARCKSL1 (UniProt P49006) -0.004, LARP4 isoform 4 (UniProt Q71RC2) -0.103, KIF21A isoform 4 (UniProt Q7Z4S6) -0.073, LEMD3 (UniProt Q9Y2U8) 0.049, MAP3K7 (UniProt O43318) -0.026, MAPKAPK3 (UniProt Q16644) 0, MAPK14 isoform 2 (UniProt Q16539) -0.02, ITIH4 (UniProt Q14624) 0.114, MAGEA9 (UniProt P43362) -0.024, IMMT isoform 4 (UniProt Q16891) 0.018, MEPCE (UniProt Q7L2J0) 0.061, LSS (UniProt P48449) 0, LONP2 (UniProt Q86WA8) -0.131, KDM3B (UniProt Q7LBC6) 0.006, LARP4B (UniProt Q92615) -0.031, LDLR (UniProt P01130) 0.029, IRF2BPL (UniProt Q9H1B7) -0.084, LTN1 isoform 3 (UniProt O94822) -0.042, LARP7 isoform 3 (UniProt Q4G0J3) 0.029, LNPK (UniProt Q9C0E8) 0.011, MAP2K3 isoform 3 (UniProt P46734) -0.083, MICU2 (UniProt Q8IYU8) -0.05, MGST3 (UniProt O14880) -0.026, KSR1 (UniProt Q8IVT5) -0.129, IWS1 (UniProt Q96ST2) 0.022, MFN1 (UniProt Q8IWA4) -0.019, MARK3 (UniProt P27448) -0.046, MDC1 (UniProt Q14676) -0.043, MAP4 (UniProt E7EVA0) -0.036
